Platelet DG rel = platelet dense granule release activity. 300,000 compounds, 0.22% hits. inhibition, %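 (compounds screened at 7.5 µM in platelet-rich plasma)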. human platelet-rich plasma, SFLLRN dense granule ATP release, luminescence. AID 1663;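 active = mean replicate score, as percent of positive control, at or above 50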
MIN6 prolif = MIN6 beta-cell proliferation induction | proliferation, % at 10 µM | MIN6 cells proliferation, ATPlite luminescence, 48 h; cells starved in 0.2% serum; 100% = growth in 10% serum | 330,000 compounds, 0.29% hits | AID 2380;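 active = compounds whose signal lies at least 3.5 SD above the mean of all wells on their plate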;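 also: 0% = DMSO-treated cells in low-serum medium and 100% = 10% serum control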
NTR1 ag = activates human neurotensin receptor 1; P30989; 330,000 compounds, 0.17% hits; activation, % at 20 µM; AID 493036; NTR1-U2OS beta-arrestin-GFP spot imaging, agonist mode;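 active = activation at or above 40% of the spot to cytoplasm intensity ratio, with at least 20 cells analyzed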;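 also: 0% = DMSO without peptide and 100% = 100 nM NTR1 peptide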
GRK2 inh = blocks RNA aptamer binding to human GRK2. P25098. bead flow cytometry, FAM-aptamer displacement from GRK2. inhibition of aptamer binding, % at 10 µM. 330,000 compounds, 0.59% hits;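 active = inhibition of aptamer binding above 40%, roughly 3 SD of noise, on plates passing a quality check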;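 also: median bead fluorescence of bound FAM aptamer so fluorescent compounds give negative values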
Target sequence (P25098 whole entry, looked up): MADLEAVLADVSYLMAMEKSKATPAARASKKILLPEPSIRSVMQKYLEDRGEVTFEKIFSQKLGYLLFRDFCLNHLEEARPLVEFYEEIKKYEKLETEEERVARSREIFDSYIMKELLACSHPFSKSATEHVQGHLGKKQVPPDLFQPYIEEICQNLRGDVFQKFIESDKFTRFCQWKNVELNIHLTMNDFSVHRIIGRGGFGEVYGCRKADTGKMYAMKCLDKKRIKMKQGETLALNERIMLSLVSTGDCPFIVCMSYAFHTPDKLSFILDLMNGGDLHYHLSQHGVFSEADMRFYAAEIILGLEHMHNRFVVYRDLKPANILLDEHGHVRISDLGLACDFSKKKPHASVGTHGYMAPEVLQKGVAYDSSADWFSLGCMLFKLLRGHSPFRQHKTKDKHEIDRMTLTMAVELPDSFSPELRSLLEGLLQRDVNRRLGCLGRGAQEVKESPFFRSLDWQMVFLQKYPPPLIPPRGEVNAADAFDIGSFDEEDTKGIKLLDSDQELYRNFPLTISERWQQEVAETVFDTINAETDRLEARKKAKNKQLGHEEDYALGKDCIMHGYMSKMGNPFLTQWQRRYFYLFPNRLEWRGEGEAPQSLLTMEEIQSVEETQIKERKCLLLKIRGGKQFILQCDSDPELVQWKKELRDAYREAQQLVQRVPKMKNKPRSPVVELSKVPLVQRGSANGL
The depositor's hits bear a star; · = not tested or not shown. The list is not random: actives were taken first. Their share in the collection is about 1.2%.

SMILES | Platelet DG rel | MIN6 prolif | NTR1 ag | GRK2 inh
CCn1c(Cc2c(C)[nH]c3ccccc23)nnc1SCC(=O)NCc1ccccc1 | -4.8 | 0.0 | -0.3 | 2.0
COc1ccc(C(=O)O/N=C(\C)c2ccccc2)cc1 | 64.9* | -2.2 | -0.4 | 3.0
Cc1[nH]nc(-c2ccc(O)cc2O)c1Oc1ccccc1 | 5.4 | -1.8 | 2.4 | 0.0
Cc1c(C(=O)N2CCCCC2)c(S(=O)(=O)N(C)Cc2ccccc2)c(C)n1C | 55.7* | -1.6 | -0.3 | 0.0
CCC(=O)N(C)CCc1cc2c(c(OC)c1/C=N/NC(=O)c1ccccc1O)OCO2 | 8.7 | 0.0 | 0.2 | 83.0*
COc1ccc(C(=O)Nc2ccc(N3CCCC3)cc2)cc1OC | 79.0* | 0.0 | 0.6 | 0.0
Cc1ccc(/C=C/C(=O)Nc2nnc(SCc3ccc(C#N)cc3)s2)o1 | -3.1 | 0.5 | 2.1 | 100.0*
CCN(CC)C(=O)[C@H]1CC(CC(=O)NCC23CC4CC(CC(C4)C2)C3)C(=O)N2CCc3c([nH]c4ccc(OC)cc34)[C@]12C (some centres not stated) | · | · | 7.9 | 44.0*
Cc1ccc(NN2C(=O)C=C(c3ccc(Cl)cc3)C2=O)cc1 | 56.9* | -3.7 | 39.3 | 2.0
O=C1CSC(c2cn(-c3ccccc3)nc2-c2ccc3c(c2)OCCO3)N1CCN1CCOCC1 (configuration not stated) | 55.4* | -2.3 | 3.4 | 0.0
COc1ccc(C(=O)N(C)Cc2ccc(C)o2)cc1OC1CCN(C(C)=O)CC1 | -8.3 | -2.4 | -0.9 | 1.0
COc1ccccc1C(=O)Nc1nc2ccccc2s1 | 73.2* | -4.1 | 1.0 | ·
COc1ccc(OC)c(N/C=C/C(=O)c2ccccc2)c1 | 83.2* | -3.8 | 3.9 | 3.0
COc1ccc(-c2sc3ccccc3c2-c2ccc(O)cc2)cc1 | · | -5.7 | 25.8 | 1.0
Cc1ccccc1C(=O)OCn1nnc2ccccc2c1=O | 92.5* | 2.0 | -1.7 | 0.0
Cc1ccc(NC(=O)c2cc(S(=O)(=O)N3CCc4ccccc43)cn2C)cc1C | 10.2 | -2.9 | 0.8 | 2.0
CC(C(=O)Nc1nc(-c2ccc(F)cc2)cs1)N1C(=O)C2CC=CCC2C1=O (configuration not stated) | · | -0.3 | 7.0 | 1.0
O=C(CN1C(=O)c2ccccc2S1(=O)=O)Nc1ccon1 | -32.1 | -0.8 | 0.4 | 1.0
CCNc1nc(NC#N)nc(SCC(=O)OCC)n1 | 54.9* | 2.1 | 0.1 | 1.0
CCCC(=O)Nc1cccc(NC(=O)c2ccccc2Br)c1 | 85.6* | 2.1 | -0.1 | 2.0
Cc1ccc(C(=O)NCC(=O)OCC(=O)NC2CCS(=O)(=O)C2)cc1C (configuration not stated) | 0.3 | -3.2 | 0.2 | 0.0
Cc1ncoc1C(=O)Nc1ccc2c(c1)OCCO2 | 66.2* | -1.8 | -1.1 | 0.0
CCCn1cc(S(=O)(=O)c2ccc(OC)cc2)c(=O)c2cc(OCC)ccc21 | 8.7 | 6.1 | 0.8 | 1.0
Cc1ccc(S(=O)(=O)N2CCN(C(=O)COC(=O)CSc3ccccc3)CC2)c(C)c1 | -3.7 | 5.0 | 1.1 | 2.0
COc1ccc(-c2nn(-c3ccccc3)cc2C(=O)O)cc1OC | -2.1 | 1.8 | 0.5 | 2.0
SMILES | Platelet DG rel | MIN6 prolif | NTR1 ag | GRK2 inh
O=C(CNC(=O)Cc1ccccc1)N=Nc1c(O)[nH]c2ccccc12 | 3.8 | 0.0 | -0.5 | 0.0
CCN(CC)S(=O)(=O)c1ccc(NC(=O)c2ccc(Sc3nncn3C)c([N+](=O)[O-])c2)cc1 | -15.6 | 0.0 | -2.5 | 0.0
COc1ccc(Cl)cc1NC(=O)c1cc(S(=O)(=O)N2CCCC2)cn1C | 63.2* | -1.5 | 7.2 | 4.0
CCN(C(=O)Cn1cnc2c1c(=O)n(C)c(=O)n2C)C1CCCCC1 | · | 0.0 | -0.5 | 0.0
CCC(Cc1ccccc1)NS(=O)(=O)c1c(C)nc2sccn2c1=O (configuration not stated) | 58.3* | -2.5 | 2.5 | 1.0
CC(=O)NCc1cn2c(C)csc2n1 | 82.6* | 0.3 | -0.6 | 5.0
N/C(=N\N=C\c1ccc(O)cc1)c1nonc1N | 64.5* | -2.4 | -0.5 | 5.0
CC1CCCCN1CC(=O)Nc1ccc2c(c1)OCO2 (configuration not stated) | · | -1.1 | -2.1 | 4.0
CCN1/C(=C/C=C/C=C/c2sc3ccccc3[n+]2CC)Sc2ccccc21 | 22.8 | -8.2 | 19.0 | 89.0*
COc1ccc(OC)c(NC(=O)CS(=O)(=O)Cc2nc(-c3ccccc3C)oc2C)c1 | 50.8* | 3.4 | 10.1 | 0.0
CCCNS(=O)(=O)c1ccc(OCC(=O)NCC2CCCO2)cc1 (configuration not stated) | -3.8 | -1.7 | 0.3 | 0.0
Cn1cc(S(=O)(=O)N2CCCC2)cc1C(=O)N1CCN(c2cccc(Cl)c2)CC1 | 59.5* | -2.0 | 0.4 | 0.0
O=C(COc1ccccc1Cl)Nc1cccc(S(=O)(=O)NC2=NCCCCC2)c1 | -15.3 | -2.9 | 2.1 | 5.0
O=C(/C=C/Nc1ccc(F)cc1Br)c1ccccc1 | 52.3* | 0.0 | -1.3 | 0.0
O=C(Nc1ccc(F)cc1)c1ccc(C(=O)N2CCCC(O)C2)cc1 (configuration not stated) | 2.9 | 4.3 | 0.0 | 2.0
Cc1cc(CNC(=O)CC2C(=O)NCCN2Cc2ccccc2)nn1C (configuration not stated) | 9.5 | 2.3 | -0.2 | 0.0
COc1cccc(/C=N/Nc2nccnc2Cl)c1O | 84.2* | -4.5 | 0.3 | ·
O=C(c1ccc2c3n(nc2c1)-c1ccccc1CO3)N1CCOCC1 | 51.2* | -5.5 | 0.1 | 0.0
COc1cccc(NC(=O)CN(C)C(=O)COc2ccc3ccccc3c2)c1 | 1.4 | -0.5 | 1.7 | 2.0
COc1ccc(OC)c(N/C(C)=C/C(=O)c2ccccc2)c1 | -2.1 | -4.5 | 0.1 | 3.0
CCN(C(=O)COC(=O)/C=C/c1ccco1)C1CCCCC1 | · | -1.2 | -0.3 | 49.0*
Cc1ccc(N2C(=S)NC3c4cc(Cl)ccc4OC2(C)C3C(=O)N(C)C)cc1 (configuration not stated) | 9.2 | 10.2* | 3.6 | 2.0
CS(=O)(=O)Nc1ccccc1C(=O)Nc1cc(Cl)cc(Cl)c1 | -4.7 | -5.5 | 2.4 | 99.0*
CCOc1ccccc1NC(=O)CCS(=O)(=O)c1ccc2c(c1)CC(C)N2C(C)=O (configuration not stated) | -2.8 | 4.4 | -0.2 | 1.0
Nc1c(C(=O)N2CCCC2)sc2nc(-c3ccccc3)ccc12 | 13.0 | -1.5 | 15.0 | 2.0
SMILES | Platelet DG rel | MIN6 prolif | NTR1 ag | GRK2 inh
COc1cc2sc(C)nc2c2ccccc12 | 1.7 | 0.9 | 0.9 | 0.0
N#C/C(=C\c1cccc([N+](=O)[O-])c1)c1nnc2n1CCCCC2 | 2.8 | -0.8 | 0.8 | 100.0*
CCCN1C=CC(=C2C(=O)c3ccccc3C2=O)C=C1 | 63.8* | -5.5 | -1.2 | 2.0
O=C(Nc1cccc(F)c1)c1c(O)c2cccc3c2n(c1=O)CCC3 | -1.6 | 2.5 | 0.4 | 78.0*
Cc1cc(C(=O)COC(=O)c2cc(Cl)c(O)c(Cl)c2)c(C)n1C | · | -4.2 | -1.2 | 10.0
CCOC(=O)N1CCN(Cc2cc(=O)oc3cc4c(cc23)CCC4)CC1 | 77.9* | -3.7 | 2.2 | 1.0
COc1ccc(/C=N/Nc2nncc3ccccc23)cc1 | 68.3* | -5.6 | -0.1 | 3.0
CCCN(CCC)CCNC(=O)C1CCN(Cc2nc(-c3ccc(Cl)cc3)oc2C)CC1 | 0.2 | -5.6 | -0.7 | 96.0*
Cc1ccccc1-c1nc(CS(=O)(=O)CC(=O)N2CCc3ccccc32)c(C)o1 | 58.0* | 0.4 | 1.8 | 4.0
COc1ccc(-c2noc(CCC(=O)N3CCN(c4ccccc4)CC3)n2)cc1 | · | · | 3.6 | 0.0
CCCCn1c(N)c(N(CC(C)C)C(=O)CSCc2ccc(Cl)c(Cl)c2)c(=O)[nH]c1=O | 23.3 | -1.3 | 0.8 | 4.0
O=C(Oc1ccc(Cl)cc1)c1ccc(COC(=O)c2cnccn2)cc1 | 62.7* | -1.1 | 0.2 | 0.0
